Test results taken from ChEMBL document CHEMBL4513216, “Probing the Open Global Health Chemical Diversity Library for Multistage-Active Starting Points for Next-Generation Antimalarials” (ACS Infect Dis, 2020).
The whole screen tested about 65,000 compounds, of which about 2,100 (3.2%) showed an effect of 50% or more. The median lay at about -52%. The sample holds strong results, similar compounds and a random draw of the others, so the mix is not that of the screen.

Tested on: Plasmodium falciparum
Assay: Screen against P. falciparum Asexual Blood Stage (ABS), at 5uM
Type: functional, Dd2
Settings: tested at 5 uM

Row | Compound | INHIBITION
1 | Cc1nc(C)n(CC2CCCN2Cc2cn3ccsc3n2)n1 (stereo not drawn) | -20.5%
2 | Cc1nn(C)c(C)c1CNCc1cccnc1N1CCOCC1 | -43.9%
3 | COCCN1CCN(C(=O)NC2CC2)Cc2ccc(C)nc21 | -51.3%
4 | CCCN1CCc2c(C(=O)N(C)Cc3ccccn3)nn(C)c2C1 | -23.7%
5 | Cn1cc(CN2CCOC(c3cccc(-c4cncnc4)n3)C2)cn1 (stereo not drawn) | -54.2%
6 | CC(C(=O)NCc1ccco1)N1CCN(Cc2nccn2C)CC1 (stereo not drawn) | -35.6%
7 | OC1CCN(c2ccnc(NCCc3ccccc3Cl)n2)C1 (stereo not drawn) | 61.6%
8 | O=C(NCc1cccnc1-n1cncn1)c1ccncc1 | -55.2%
9 | Cn1ccc(NC(=O)CN2C[C@@H]3CC[C@H]2CN(Cc2ccccn2)C3)n1 | -21.7%
10 | CCCN1CCC(NCc2ccncc2)CC1 | -47.1%
11 | CCc1c(C)sc2c1c(N)nc(=O)n2CCN(C)C | 17.4%
12 | CCN(CC)C1CCN(C(=O)NCc2cccc(-n3cccn3)c2)C1 (stereo not drawn) | -61.3%
13 | CC(C)Nc1ncnc2c1CCN(C(=O)N1CCOCC1)CC2 | -114%
14 | Cc1cc(C[C@@H]2CCC[C@H]2NCc2ccccc2F)on1 | -4.92%
15 | CN(Cc1cccnc1N)Cc1cccc2ncccc12 | 15.1%
16 | Cc1ccc(CN2CCOCC3(C2)CN(c2ccc(C)s2)C(=O)CO3)o1 (stereo not drawn) | -71.8%
17 | Cc1c(C)n(CC(O)CN2CCCCCC2)c2c(Cl)cccc12 (stereo not drawn) | 51.6%
18 | CN1CCCN(c2nccc(-c3c[nH]nc3-c3ccncc3)n2)CC1 | 66.9%
19 | COc1ccc(-n2ncc3c2NC(=O)CSC3CC(C)C)cc1 (stereo not drawn) | -124%
20 | CC(C)c1nc(C2CCCN2Cc2ccncc2Cl)no1 (stereo not drawn) | -53.3%
21 | COc1cccc(CCC(=O)N2CCCC(c3nncn3C)C2)c1 (stereo not drawn) | -9.28%
22 | CCC(=O)N1CC[C@H]2[C@H](C[C@@H](Cn3cccn3)N2c2nccs2)C1 | -13.4%
23 | CNC(=O)CN1CCOCC2(CCCN(Cc3ccoc3)C2)C1 (stereo not drawn) | 33.7%

Row | Compound | INHIBITION
24 | Cc1nnc(NCc2ccccc2F)c(C#N)c1C | 64.4%
25 | NC1CCCCN(Cc2ccccc2CS(=O)(=O)c2ccccc2)C1 (stereo not drawn) | 55.9%
26 | CCn1nc(C)c(CN2CCC(c3ccn[nH]3)C2)c1C (stereo not drawn) | -30.2%
27 | COc1ccc(CN2CCOC(CCc3ccnc(N)c3)C2)cc1 (stereo not drawn) | 38.1%
28 | O=C(c1cc(-c2ccn(CC3CC3)n2)n2ccccc12)N1CCCO1 | -84.4%
29 | O=C(c1cc(Cl)ccc1F)N1CCCC1Cn1cccn1 (stereo not drawn) | -101%
30 | CCN(Cc1ccccc1)C(=O)CCN1CC(O)C1 | -76.9%
31 | Cc1ncc(CNC(=O)CCOc2ccccc2)c(C2CCCN2C)n1 (stereo not drawn) | -57%
32 | COc1ccc(CCN(C)C2CCCN(Cc3noc(C)n3)C2)cc1 (stereo not drawn) | 60.6%
33 | Cc1cc(CN(C)Cc2ncc(-c3ccccc3)o2)no1 | -107%
34 | Cc1cc(C)c2cc(CNCc3ccccc3)c3nn(C)c(=O)n3c2c1 | 65.4%
35 | CC(C)COc1ccccc1C(N)CC(C)C (stereo not drawn) | 28.3%
36 | Cc1cnn(CC2CCCN2C(=O)c2ccc(OC(C)C)nc2)c1 (stereo not drawn) | -94.7%
37 | COCC(=O)N1CCN(Cc2cccnc2)c2ncccc2C1 | -53.1%
38 | CCNC(=O)[C@@H]1C[C@H](N)CN1Cc1ccc(-c2ccccc2C#N)o1 | -5.25%
39 | Cc1cc(C)n(CCCNc2ncnc3c2NC(=O)CN3)n1 | -40.1%
40 | COCCN(Cc1sccc1C)C(=O)COc1ccccc1O | -65.9%
41 | CN(C)CC(=O)N1CC2(CCN(S(=O)(=O)c3ccccc3)C2)C1 | -21%
42 | CN(C)C(=O)[C@@]12CCO[C@@H]1CCN(Cc1ccc3c(c1)OCO3)C2 | -52.2%
43 | O=C(CO)N1CCC(c2cncc(-c3cccc(Cl)c3)n2)CC1 | -122%
44 | CC1=C[C@@H](CC#N)[C@H](C(C)C)C[C@H]1CC(=O)N1CCN(CCO)CC1 | 40%
45 | COCc1nn(C(C)C)c2c1CCN(Cc1ccc(C)o1)C2 | -31%
46 | COc1cc(CNCc2ccnc(N3CCCC3)c2)cc(OC)c1 | 61.5%

Row | Compound | INHIBITION
47 | Cc1noc(C)c1CN(C)C(=O)NC1CCN(C2CC2)CC1 | -155%
48 | CCOCCCNC(=O)c1ccccc1S(C)(=O)=O | -120%
49 | CN1CCCC1CCn1ccnc1-c1nc(-c2ccccc2)no1 (stereo not drawn) | 57.6%
50 | CC(=O)N1CCN(CC(C)(O)c2cccc(C(F)(F)F)c2)CC1 (stereo not drawn) | -10.4%
51 | Cc1cnn(CC2CCN(CC(O)COc3ccc(F)cc3)CC2)c1 (stereo not drawn) | -39.2%
52 | CCc1ccc(CN(Cc2ccco2)C(C)C(C)C)nc1 (stereo not drawn) | -199%
53 | CN(C)C(=O)c1cccc(CN2CCN(CCO)CC2)c1 | 61%
54 | c1ccc(Cc2noc(CCNC3CCOC4(CCOCC4)C3)n2)cc1 (stereo not drawn) | -43.3%
55 | O=C1Nc2ccccc2C1C1CCN(C(=O)C2CC2)CC1 (stereo not drawn) | -87.8%
56 | CCN1CC2(CNCCN(C(=O)Nc3ccccc3)C2)CC1=O (stereo not drawn) | 53.7%
57 | CN(C)C(=O)c1cn[nH]c1C1(C)CCCN(Cc2ccccn2)C1 (stereo not drawn) | -73.2%
58 | O=c1c(NCc2ccncc2)c(NCC(O)CN2CCOCC2)c1=O (stereo not drawn) | -27%
59 | O=C(NC1CCCC1)c1cc2c(s1)CCN2C(=O)c1ccccc1 | -63.7%
60 | CCc1c(C)nc2ccccc2c1N1CCC(NC(C)=O)CC1 | 24.4%
61 | CC(C)Oc1cccc(CN2CCC(c3n[nH]c4ncccc34)CC2)c1 | -51.3%
62 | Cn1ncc2c(NCCC34CCCN3CCC4)nc(C3CCCC3)nc21 | 63.3%
63 | NCCc1nc(N[C@@H](CO)c2ccccc2)c2ccccc2n1 | -39.4%
64 | O=C1CCCC2(CCN(C(=O)c3cnccn3)CC2)N1 | -96.5%
65 | CC(Cn1cncc1-c1cnn(Cc2ccccc2)c1)N1CCCCC1 (stereo not drawn) | 65.7%
66 | COc1ccccc1-n1nc(CC(C)C)nc1CSc1nnc(N)s1 | -36.5%
67 | CC(CN1CCC(c2ccccc2)CC1)n1cnc2ccccc21 (stereo not drawn) | 3.15%
68 | COc1ccccc1C(C)(C)NCc1ccco1 | 65.7%
